Source: PubChem BioAssay (several laboratories)
An excerpt weighted towards active compounds, which were near 2.8% of everything screened.
Platelet DG rel – inhibitors of platelet dense granule secretion, primary screen, cell-based, MLPCN, human platelets; AID 1663, 2009; inhibition, %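 (compounds screened at 7.5 µM in platelet-rich plasma)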; hit rate 0.22% among 300,000; human platelet-rich plasma, SFLLRN dense granule ATP release, luminescence;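 active = mean replicate score, as percent of positive control, at or above 50; inconclusive = mean below 50 but at least one replicate at or above 50; inactive = mean and every replicate below 50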
PolyA inh – polyadenylation inhibitors in yeast reporter cells, primary screen, luminescence, S. cerevisiae | S. cerevisiae SKY197-pL101 polyadenylation reporter, beta-gal luminescence; efflux-impaired pdr1/pdr3 knockout yeast; score 100 = 6 SD above DMSO | activity score, % at 12 µM | hit rate 0.02% among 300,000 | AID 1875, 2009;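 active = lowest replicate activity score at least 50, where 100 means six control SD above control mean; inconclusive = lowest score under 50 but half or more replicates reach 50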;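 note: yeast exposed to compound for 9 h at 30 °C; higher score means more reporter readthrough which indicates perturbed polyadenylation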
AHR activator – AHR activators, primary screen, cell-based, luminescence, luciferase reporter, human. hit rate 2.5% among 320,000. activation, % at 5 µM. Aryl hydrocarbon receptor (Homo sapiens), P35869. AHR-responsive luciferase reporter cells; in the data active = activation above about 47%;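 note: 0% = vehicle wells and 100% = reference agonist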
Target sequence (P35869 whole entry, looked up): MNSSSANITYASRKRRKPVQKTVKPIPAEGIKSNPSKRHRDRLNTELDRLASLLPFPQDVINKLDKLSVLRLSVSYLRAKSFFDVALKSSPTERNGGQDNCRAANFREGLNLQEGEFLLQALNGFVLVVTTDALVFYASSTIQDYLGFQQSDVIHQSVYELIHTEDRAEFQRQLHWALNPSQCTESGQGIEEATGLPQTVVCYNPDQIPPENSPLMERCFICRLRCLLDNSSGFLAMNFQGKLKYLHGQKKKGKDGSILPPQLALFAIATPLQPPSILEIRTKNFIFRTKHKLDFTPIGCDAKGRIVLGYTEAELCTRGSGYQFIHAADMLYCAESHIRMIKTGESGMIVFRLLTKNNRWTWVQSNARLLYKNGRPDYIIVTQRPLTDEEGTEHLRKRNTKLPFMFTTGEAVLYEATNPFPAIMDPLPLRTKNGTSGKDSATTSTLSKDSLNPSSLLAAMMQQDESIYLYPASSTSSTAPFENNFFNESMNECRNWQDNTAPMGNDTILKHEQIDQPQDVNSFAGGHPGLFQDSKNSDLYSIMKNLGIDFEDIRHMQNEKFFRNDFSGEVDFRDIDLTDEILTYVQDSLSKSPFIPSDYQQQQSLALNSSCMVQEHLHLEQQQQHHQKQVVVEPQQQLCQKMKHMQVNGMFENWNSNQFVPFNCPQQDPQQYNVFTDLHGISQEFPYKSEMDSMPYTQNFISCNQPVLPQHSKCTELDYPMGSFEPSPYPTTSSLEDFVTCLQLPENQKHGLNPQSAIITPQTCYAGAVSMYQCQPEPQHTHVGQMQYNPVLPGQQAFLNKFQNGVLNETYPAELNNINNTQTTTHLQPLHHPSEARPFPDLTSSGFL
HIF act – HIF pathway transcriptional activators, primary screen, cell-based, U2OS HRE-luciferase, luminescence | hit rate 0.32% among 300,000 | activation, % at 7.5 µM (by protocol) | U2OS HRE-luciferase reporter; normalized: DMSO 0%, desferrioxamine 100%;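 active = mean activation of at least 10% of the iron chelator positive control signal, with at least half of replicates also reaching 10%; inconclusive = mean and replicate majority disagree about reaching 10%; inactive = mean and most replicates under 10%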
pCIP destab – p/CIP-EGFP fusion destabilizers, primary screen, fluorescence, F442A cells | hit rate 0.01% among 290,000 | AID 1984, 2009 | 16 h | decrease of EGFP signal, % at 10 µM;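 active = EGFP signal decrease of at least 30% at 10 µM or well 3 SD below plate mean, unless failing retest; inactive = the rest, including hits failing retest or dose response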
An asterisk follows results filed as active.

Screening O=C(/C(=C/c1ccc(Cl)cc1)c1nc2ccccc2[nH]1)c1cccs1 returned Platelet DG rel 2, PolyA inh -64, AHR activator 58*, HIF act -4 and pCIP destab -7.
Screening CCOc1ncccc1C(=O)NNC(=O)c1ccccc1-n1cccc1 returned Platelet DG rel -7, PolyA inh 0, AHR activator 61*, HIF act 0 and pCIP destab -17.
Screening Cc1nn(C)c(C)c1S(=O)(=O)N(CC(=O)Nc1ccc2c(c1)OCO2)c1ccc(C(C)C)cc1 returned AHR activator 56* and pCIP destab 1.
For S=C(N/N=C/c1cccc2ccccc12)Nc1cccc(Cl)c1 the results were Platelet DG rel 9, PolyA inh -24, AHR activator 48*, HIF act 220* and pCIP destab -12.
`OCCNc1nc(Nc2ccccc2)nc2ccccc12` gave Platelet DG rel 35, PolyA inh 10, AHR activator 51*, HIF act 0 and pCIP destab 3.
Screening Cc1nn(CC(=O)NNC(=O)c2cccc(Br)c2)c(C)c1[N+](=O)[O-] returned Platelet DG rel -3, PolyA inh 12, AHR activator 2, HIF act 0 and pCIP destab -11.
For CC(C)Nc1nc(NC(C)(C)C)nc(Oc2ccc(=O)n(-c3ccccc3)n2)n1 the results were Platelet DG rel 60*, PolyA inh 7, AHR activator 0, HIF act 0 and pCIP destab -14.
`COc1ccc2nc(C)c(C(N)=O)cc2c1` gave Platelet DG rel 2, PolyA inh 8, AHR activator -1, HIF act 0 and pCIP destab -8.
CSc1ccccc1NC(=O)c1cnc2scc(C)n2c1=O was read as Platelet DG rel 10, PolyA inh -9, AHR activator 65*, HIF act 2 and pCIP destab 2.
`Cc1cc2c(NC(=O)Nc3ccc(C(F)(F)F)cc3)cccc2nn1` gave Platelet DG rel 5, PolyA inh -2, AHR activator 55*, HIF act 0 and pCIP destab -4.
For CCN(CC)CCn1c2c(c(SCC(=O)Nc3ccc4c(c3)OCCO4)nc1=O)CCCC2 the results were Platelet DG rel 19, PolyA inh 10, AHR activator 2 and HIF act 0.
Screening Cc1cccc(C(=O)Nc2sc3c(c2C(=O)O)CCCC3)c1 returned Platelet DG rel -2, PolyA inh -2, AHR activator 8, HIF act 3 and pCIP destab -14.
`O=c1[nH]c(O)c(C=Nc2ccc(Cl)cc2Cl)c(=O)[nH]1` gave Platelet DG rel 10, PolyA inh 10, HIF act -1 and pCIP destab 4.
COc1cc([C@@H]2c3cc4c(cc3[C@H](O)[C@H]3COC(=O)[C@H]23)OCO4)cc(OC)c1OC was read as Platelet DG rel 0, PolyA inh -6, AHR activator 10, HIF act 4 and pCIP destab -20.
Screening COc1cc(C(=O)NCC2(c3ccccc3)CCCC2)cc(OC)c1OC returned Platelet DG rel 4, PolyA inh -1, AHR activator 6, HIF act 0 and pCIP destab -4.
`COc1cc(Br)cc(/C=N/NC(=O)Cc2ccc(C(F)(F)F)cc2[N+](=O)[O-])c1O` gave Platelet DG rel 1, PolyA inh 3, AHR activator 51*, HIF act 1 and pCIP destab -8.
Screening C=CCn1cc(/C=C2\SC(N3CCOCC3)=NC2=O)c2ccccc21 returned Platelet DG rel -1, PolyA inh 0, AHR activator 71*, HIF act 1 and pCIP destab -4.
For CCN(CC)S(=O)(=O)c1cc(NC(=O)c2ccc3c(c2)NC(=O)C(C)S3)ccc1C (stereo unspecified) the results were AHR activator 3.
`COc1ccc2sc(-c3ccccc3OC)c(C#Cc3cncn3C)c2c1` gave AHR activator 48*.
`CCOC(=O)C(/C(C)=N/NC(=O)C1CC1c1ccccc1)C(C)C` (stereo unspecified) gave Platelet DG rel -5, PolyA inh 3, AHR activator 2, HIF act 0 and pCIP destab -4.
COc1ccc(/C=N/Nc2cc(N3CCOCC3)ncn2)c(OC)c1 was read as Platelet DG rel 2, PolyA inh -7, AHR activator 12, HIF act 1 and pCIP destab -2.
For CC1CN(C(=O)CCC(=O)NCc2ccc(Cl)cc2)c2ccccc2S1 (stereo unspecified) the results were Platelet DG rel 1, PolyA inh 9, AHR activator 0, HIF act 0 and pCIP destab -16.
Screening NS(=O)(=O)c1ccc(CCNC(=O)c2ccc[nH]c2=S)cc1 returned Platelet DG rel -1, PolyA inh -8, AHR activator 0, HIF act -1 and pCIP destab -5.
`Cc1ccc(NC(=S)N/C(=N/S(=O)(=O)c2ccccc2)c2ccccc2)cc1` gave Platelet DG rel -2, PolyA inh -12, AHR activator -2, HIF act 10* and pCIP destab 6.
O=C(N/N=C/c1ccccc1O)c1cccc2ccccc12 was read as Platelet DG rel -4, PolyA inh 18, HIF act 8 and pCIP destab 1.
COc1ccc(Br)cc1CNC(=O)CCc1nc(-c2ccccc2F)no1 was read as Platelet DG rel 3, PolyA inh -14, AHR activator 20, HIF act 0 and pCIP destab 0.
CC(=O)c1ccc(NC(=O)C2CCN(S(=O)(=O)c3ccc4c(c3)N(C(C)=O)CCO4)CC2)cc1 was read as Platelet DG rel -3, PolyA inh 10, AHR activator 1, HIF act 1 and pCIP destab 2.
Screening CCc1ccccc1NC(=O)c1cc2sccc2n1C returned Platelet DG rel -2, PolyA inh 1, AHR activator 64*, HIF act 0 and pCIP destab 4.
`COc1ccccc1N(CC(=O)NC1CCCC1)C(=O)CCC(=O)Nc1ccccn1` gave Platelet DG rel 7, PolyA inh -4, AHR activator -2, HIF act 0 and pCIP destab -5.
`CCn1nc(NC(=O)c2ccccn2)c2cc3cc(C)ccc3nc21` gave PolyA inh -16, AHR activator 71* and pCIP destab 0.
Screening CN1CCSc2ccc(C(=O)NCc3ccccc3F)cc21 returned Platelet DG rel 73*, PolyA inh 8, AHR activator 78*, HIF act 2 and pCIP destab 1.
Cc1ccc(CONC(=O)c2ccc(Cl)cc2)cc1 was read as AHR activator 73*.
